A selection: hits, their analogues and other compounds. The true share with any hit is near 8.3%.
SW480 rereplic – A quantitative high throughput screen for small molecules that induce DNA re-replication in SW480 colon adenocarcinoma cells. SW480 DNA re-replication, Hoechst DNA content imaging, 48 h. AID 624297, 2012. actives 1.8% (n = 340,000). Potency, µM (titrated, usually from 46.1 µM), hits mostly activators; note: nearly all actives have a fitted effect of over 55% in size
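Image-based read-out: total Hoechst fluorescence of nuclei (405 nm excitation, 500-530 nm emission), with hits raising the fraction of high-intensity nuclei. SW480 colon cells incubated 48 hr with compounds at 37 C.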
Giardia kill – Small Molecules that selectively kill Giardia lamblia: qHTS; activity change, % at 7.66 µM, hits read low; AID 540267, 2011; Giardia lamblia trophozoite viability; actives 0.15% (n = 340,000); in the data active = activity change below about -80%; inconclusive = between about -30% and that limit;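 note: parasites exposed to compound for two days anaerobically before the ATP read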
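Luminescent ATP signal served as the viability read-out, measured 15-30 min after adding ATP detection reagent to trophozoites that had been incubated with compounds for 48 hrs at 37 deg C anaerobically at 100 cells/well.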
MCF10A rerep – A quantitative high throughput screen for small molecules that induce DNA re-replication in MCF 10a normal breast cells. actives 2.9% (n = 350,000). MCF 10A DNA re-replication, Hoechst nuclear intensity, 48 h. AID 624296, 2012. Potency, µM (top dose mostly 46.1 µM), actives largely listed as activators; note: nearly all actives have a fitted effect of over 50% in size
RORg inh – qHTS for inhibitors of ROR gamma transcriptional activity; AID 2551, 2010; actives 5.4% (n = 310,000); Drosophila S2 Gal4-RORgamma UAS-luciferase reporter, 20 h; Nuclear receptor ROR-gamma (Mus musculus), P51450; Potency, µM (highest dose often 53.6 µM), usual class: inhibitors; note: nearly all actives have a fitted effect of over 60% in size
Target sequence (P51450 whole entry, looked up, the tested form may be a part): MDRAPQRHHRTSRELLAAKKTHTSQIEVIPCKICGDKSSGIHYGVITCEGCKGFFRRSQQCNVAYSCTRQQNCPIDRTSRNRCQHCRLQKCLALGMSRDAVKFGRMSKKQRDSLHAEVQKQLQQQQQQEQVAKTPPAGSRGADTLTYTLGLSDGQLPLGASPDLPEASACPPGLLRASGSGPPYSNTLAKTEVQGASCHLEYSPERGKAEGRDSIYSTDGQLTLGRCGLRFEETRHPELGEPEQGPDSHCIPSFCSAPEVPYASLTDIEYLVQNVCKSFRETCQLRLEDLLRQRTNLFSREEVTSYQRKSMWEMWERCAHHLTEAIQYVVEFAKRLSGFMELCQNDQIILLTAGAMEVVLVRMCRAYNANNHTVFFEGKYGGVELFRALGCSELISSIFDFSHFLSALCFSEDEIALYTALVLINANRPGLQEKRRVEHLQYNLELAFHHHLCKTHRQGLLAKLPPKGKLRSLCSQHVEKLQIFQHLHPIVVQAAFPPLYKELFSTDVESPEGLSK
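Compounds are pin-transferred onto Drosophila Schneider cells expressing a copper-inducible Gal4–ROR gamma transactivation domain fusion. After 1 hr, copper sulfate is added to 700 uM final; luciferase is read 20 hr later.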
Gal4-VP16 FLuc – VP16 counterscreen qHTS for inhibitors of ROR gamma transcriptional activity. Drosophila S2 Gal4-VP16 UAS-luciferase, luminescence, 20 h. Potency, µM (highest dose often 53.6 µM), actives largely listed as inhibitors. actives 3.5% (n = 310,000). AID 2546, 2010;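 note: Gal4-VP16 expression switched on by copper sulfate through the metallothionein promoter; nearly all actives have a fitted effect of over 50% in size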
BCR signal inh – qHTS Assay to Find Inhibitors of Chronic Active B-Cell Receptor Signaling. ABC-DLBCL IkBa-CBG/CBR reporter, luminescence ratio, 4 h. Potency, µM (doses to about 46.1 µM), actives largely listed as inhibitors. actives 0.05% (n = 340,000). AID 493014, 2011; active = well fitted inhibition curve with a large enough effect in the signal ratio, with a control signal flat, not every such curve was filed as active; inconclusive = small, poorly fitted or top-dose-only effect, or effect the other way, or a change in a side signal; the % refers to the signal ratio
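Cell line TMD8 (human ABC DLBCL), stably expressing tet-inducible CBG68-IkBa fusion and CBR; IMDM/0.5% FBS; cpd up to 46 uM; dox induction, 4 h, 37C/5% CO2; dual luminescence; green/red ratio; MG132 control.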
Numbers stand for hits; – = inactive; ? = inconclusive; · = not tested or not shown; ! = not confirmed by another sample; [ ] = remark or other dose. Unless noted, calls come from the whole dose curve; as a rule, active = well fitted curve in the direction sought with a large enough effect; inconclusive = small, poorly fitted or top-dose-only effect, or another doubt; inactive = no such curve, though single readings can be large; an effect the other way counts as inactive or inconclusive.

SMILES	SW480 rereplic	Giardia kill	MCF10A rerep	RORg inh	Gal4-VP16 FLuc	BCR signal inh
CCc1sc(C(C2C(=O)CC(C)(C)CC2=O)C2C(=O)CC(C)(C)CC2=O)cc1[N+](=O)[O-]	–	–	?	–	?	?
O=c1c2cc(NC(=S)NCc3cccnc3)ccc2nc2n1CCCCC2	–	–	?	–	–	–
S=C(NCc1ccccc1)NCc1ccco1	–	–	–	11µM	?	–
CCOc1ccccc1-n1ccn(CC(=O)Nc2ccc(Br)cc2F)c(=O)c1=O	–	–	–	·	·	–
Cc1cc(N2CCN(c3nc(-c4ccc([N+](=O)[O-])cc4)cs3)CC2)c2ccccc2n1	–	–	?	10µM	13µM	–
COc1ccc(/C=N/NC(=O)c2c(-c3ccccc3)noc2C)cc1[N+](=O)[O-]	–	–	–	–	–	–
C/C(=N\NC(=O)c1ccc(Cl)cc1)c1ccc(Br)s1	–	–	–	0.35µM	1.1µM	–
Cc1ccc(C)c(S(=O)(=O)N2CCCC2CNC(=O)C(=O)NCCc2ccco2)c1 (centres undefined)	–	–	?	·	·	–
CC(C)CC(=O)N(c1nnc(-c2cccnc2)s1)C1CCCC1	–	?	–	·	·	?
Cc1ccc(S(=O)(=O)CCC(=O)OCc2cc(C)ccc2C)cc1	–	–	–	·	·	–
CCCCCCCC(=O)N/N=C(\C)c1ccc(O)cc1O	–	–	–	7.1µM	11µM	–
Cc1cccc(C(=O)N(Cc2nc3ccccc3c(=O)[nH]2)C2CCCCC2)c1	–	–	–	?	–	?
COc1cc(C(=O)Nc2cccc(-c3nc4ncccc4o3)c2C)cc(OC)c1OC	–	–	–	–	–	–
S=c1[nH]nc(COc2cccc(Cl)c2)n1Cc1ccccc1	–	?	–	1.4µM	?	–
CC(=O)c1ccc(NC(=O)c2ccc([N+](=O)[O-])o2)cc1	–	-101	4.6µM	6.3µM	13µM	?
COc1cnc(-c2ccccn2)nc1Sc1ccc(Cl)cc1	21µM	–	15µM	5.6µM	5.6µM	–
COc1cc(Br)cc(/C=C/c2ccc3cccc(O)c3n2)c1OC	–	–	–	2.5µM	?	?
N/C(=N\OC(=O)c1ccc(Cl)cc1)c1ccccn1	?	–	–	8.9µM	10µM	?
O=C1CSC(=S)N1Cc1cccnc1	–	–	3.3µM	?	?	?
COCCCNC(=O)c1c(N)n(-c2cccc(S(N)(=O)=O)c2)c2nc3ccccc3nc12	20.6µM	–	18.4µM	–	–	?
COc1ccc(C(=O)Nc2ccccc2C(=O)NCc2cccnc2)cc1OC	–	–	–	·	·	–
COc1ccc(Cl)cc1NC(=S)NCCSc1ccc(C)cc1	–	–	23µM	6.3µM	5µM	?
C[C@@H]1C(c2ccccc2)=NN(c2ccc(Br)cc2)[C@H]1C(=O)N1CCOC1=O	?	–	15µM	–	–	–
O=c1[nH]c(Cc2ccc(Cl)cc2)nc2ccccc12	–	–	–	–	–	?
COc1ccccc1C(=O)NCC(=O)NC(C)c1ccc(-n2ccnc2)cc1 (centres undefined)	–	–	–	–	–	–
SMILES	SW480 rereplic	Giardia kill	MCF10A rerep	RORg inh	Gal4-VP16 FLuc	BCR signal inh
Oc1c(I)cc(Cl)c2cccnc12	?	–	?	0.4µM	1µM!	?
Cc1cc(NC(=S)NC(=O)c2ccccc2)ccc1-c1cc2ccccc2oc1=O	?	–	?	0.4µM	–	?
Cc1cc(C)n(-c2nnc(C)n2N)n1	–	–	–	–	–	–
CCOCCCNS(=O)(=O)c1ccc(NC(=O)C2CC(=O)N(c3ccc(C)cc3)C2)cc1 (centres undefined)	–	–	–	–	–	–
O=C(CCCN1C(=O)/C(=C\c2cccs2)SC1=S)Nc1ccc(O)cc1C(=O)O	–	–	–	5.6µM	5.6µM	?
CCN(CC(=O)NC(=O)NC1CCCCC1)Cc1nc2ccccc2c(=O)[nH]1	–[9.22 µM]	–	–	0.56µM	0.56µM	–
CCCN1CNc2c(c(=O)[nH]c(=S)n2CCc2cccc(OC)c2OC)C1	·	–	·	·	·	·
CCn1ccc(C(=O)Nc2ccccc2Cl)n1	?	–	–	–	–	–
Cc1cccc(C)c1NC(=S)N(Cc1ccccc1)Cc1cccs1	–	–	–	7.08µM	–[10 µM]	–
COc1ccc(N2C(=O)C3CCCN3C2c2ccc(C)o2)cc1 (centres undefined)	–	–	–	–	–	–
Cc1c(NC(=O)c2c(N)n(-c3ccccc3)c3nc4ccccc4nc23)c(=O)n(-c2ccccc2)n1C	·	·	·	–	–	?
CN(CCCN1CCOCC1)Cc1cn(C)nc1-c1ccccc1F	–	–	–	–	–	–
CCOC(=O)c1cnc(SCC(=O)Nc2sc(C)c(C)c2C#N)nc1N	21µM	–	–	–	–	–
CC(NCC(=O)Nc1ccccc1C(=O)NC1CC1)c1cccc(C(F)(F)F)c1 (centres undefined)	–	–	–	·	·	–
Cn1c(N2CCOCC2)c(/C=N/OC(=O)c2cccnc2Cl)c2ccccc21	–	–	–	–	–[10 µM]	–
COC(=O)c1ccc(/C=C/c2c(-c3ccc(OC)cc3)oc3ccc(N4CCOCC4)cc23)cc1	?	–	?	–	–	–
COc1cccc(C(=O)O/N=C(\N)c2ccc(C)cc2)c1	–	–	–	–	–	?
O=C(CSc1nnc(CNc2ccc(Cl)cc2)o1)Nc1nc2c(s1)CCCC2	–	–	–	11µM	?	–
COc1ccc(C(=O)Nc2ccccc2C(=O)N/N=C/c2ccncc2)cc1OC	–	?	–	3.5µM	5.6µM	?
O=C(/C=C/c1cccc([N+](=O)[O-])c1)N1CCN(c2ccccn2)CC1	–	–	–	–	–	–
Cc1ccc(NC(=S)NC(=O)c2ccccc2)cc1NC(=S)NC(=O)c1ccccc1	–	–	–	1.4µM	7.1µM	?
Cc1cccn2c(=O)c3cc(C(=O)NCC4CCCO4)c(=N)n(CCc4ccccc4)c3nc12 (centres undefined)	?	–	–	–	–	–
Cc1nc2ccccc2c(=O)n1NCc1cc(Br)cs1	?	–	23.1µM	–	–	–
COCC(=O)N1CCC2(CC1)CN(C(c1ccccc1)c1ccccc1)C2	·	·	·	–	–	·
CC(C)(C)CC(C)(C)NC(=S)NC1CCN(Cc2ccccc2)CC1	?	–	?	14.1µM	10µM	?
